From PubChem BioAssay (Tox21) come the findings set out here.

The nature of test [1]: qHTS assay to identify small molecule agonists of the sonic hedgehog signaling (Shh) pathway (AID 1259368).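 Also: NIH/3T3-derived 3T3Gli1-Luc cells carrying a stable Gli1-driven firefly luciferase reporter; series mostly up to about 92 µM; nearly all actives have a fitted effect of over 15% in size.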 The method in brief:
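Mouse fibroblast (NIH/3T3) reporter cells with stably integrated Gli1-Luc were treated 24 hr with compound; firefly luciferase luminescence served as the read-out.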
(Quantitative high-throughput screening tests each substance at several concentrations.)

Test [2] in a line: qHTS assay to identify small molecule antagonists of the sonic hedgehog signaling (Shh) pathway (AID 1259369). Also: nearly all actives have a fitted effect of over 45% in size. Also: potency is read from the fitted curve at half-maximal effect. The method in brief:
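Conditioned medium drives Shh signalling in 3T3Gli1-Luc cells; compounds in DMSO co-applied, 24hr at 37 C, then luciferase luminescence.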

A short description of test [3]: qHTS assay to identify small molecule agonists of the androgen receptor (AR) signaling pathway in the presence of an antagonist - cell viability counter screen (AID 1259379; active = well fitted curve in the direction sought with a large enough effect in the repeat runs; an effect the other way counts as inactive or inconclusive; also: nearly all actives have a fitted effect of over 25% in size; also: potency is read from the fitted curve at half-maximal effect). The essentials:
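A CellTiter-Fluor read-out measured viability of MDA-kb2 reporter cells (MMTV promoter with AR and GR response elements). Treatment: nilutamide 3.0uM final with compounds at 15 concentrations, 16 hr, 37C, 0% CO2.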

Test [4] is described as follows: qHTS assay to identify small molecule agonists of the estrogen receptor beta (ER-beta) signaling pathway - cell viability counter screen (AID 1259380; active = well fitted curve in the direction sought with a large enough effect in the repeat runs; an effect the other way counts as inactive or inconclusive; also: nearly all actives have a fitted effect of over 30% in size; also: potency is read from the fitted curve at half-maximal effect). The method in brief:
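Cells used were ER-beta-UAS-bla HEK293T in medium with 2% charcoal-stripped FBS. They were treated for 16 hr at 37C. Viability came from CellTiter-Glo luminescence.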

The target in test [5] is Androgen receptor (Homo sapiens) (UniProt P10275). Briefly: qHTS assay to identify small molecule agonists of the androgen receptor (AR) signaling pathway in the presence of an antagonist (AID 1259381). Also: nearly all actives have a fitted effect of over 15% in size. The method in brief: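 Using human MDA-kb2 cells with an MMTV promoter–luciferase construct (AR and GR response elements), agonist activity is scored under 3.0uM nilutamide (final) co-treatment; 16hr incubation, 37C, luminescence readout via ONE-Glo.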
Androgen receptor (Homo sapiens), sequence (P10275 whole entry, looked up): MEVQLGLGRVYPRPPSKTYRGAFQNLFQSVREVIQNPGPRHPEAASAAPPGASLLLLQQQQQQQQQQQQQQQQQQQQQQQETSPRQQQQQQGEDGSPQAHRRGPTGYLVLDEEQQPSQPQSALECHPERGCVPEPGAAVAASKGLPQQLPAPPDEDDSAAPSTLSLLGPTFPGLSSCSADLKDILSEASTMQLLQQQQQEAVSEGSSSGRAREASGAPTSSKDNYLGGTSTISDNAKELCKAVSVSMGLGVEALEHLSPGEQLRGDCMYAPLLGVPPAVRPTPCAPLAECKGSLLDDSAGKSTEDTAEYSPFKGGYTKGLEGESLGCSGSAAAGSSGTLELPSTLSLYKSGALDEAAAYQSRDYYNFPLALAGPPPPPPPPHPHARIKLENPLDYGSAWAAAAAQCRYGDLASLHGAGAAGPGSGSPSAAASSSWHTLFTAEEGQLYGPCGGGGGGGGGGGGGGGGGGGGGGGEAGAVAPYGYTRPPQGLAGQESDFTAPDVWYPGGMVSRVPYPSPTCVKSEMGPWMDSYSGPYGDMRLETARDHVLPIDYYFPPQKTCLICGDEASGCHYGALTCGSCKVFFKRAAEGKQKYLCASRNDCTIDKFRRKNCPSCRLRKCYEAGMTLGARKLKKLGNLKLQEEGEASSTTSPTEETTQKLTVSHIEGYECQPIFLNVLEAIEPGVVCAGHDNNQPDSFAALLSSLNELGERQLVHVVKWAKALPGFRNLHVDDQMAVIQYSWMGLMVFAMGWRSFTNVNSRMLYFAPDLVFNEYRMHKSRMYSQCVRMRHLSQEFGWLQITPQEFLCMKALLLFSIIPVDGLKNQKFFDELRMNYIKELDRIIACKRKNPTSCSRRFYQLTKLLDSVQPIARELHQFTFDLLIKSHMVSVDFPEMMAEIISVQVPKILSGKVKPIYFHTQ

Test [6] can be described thus: qHTS assay to identify small molecule antagonists of the estrogen receptor beta (ER-beta) signaling pathway - cell viability counter screen (AID 1259382; active = well fitted curve in the direction sought with a large enough effect in the repeat runs; an effect the other way counts as inactive or inconclusive; also: nearly all actives have a fitted effect of over 55% in size; also: potency is read from the fitted curve at half-maximal effect). The essentials:
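Agonist-stimulated (1nM E2) ER-beta-UAS-bla HEK293T cells are incubated with library compounds for 16 hr at 37C. Cell viability is then assessed in the reporter-assay wells by adding CellTiter-Glo and reading luminescence after 30 min.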

Test [7] deals with Estrogen receptor (Homo sapiens) (UniProt P03372). The test is described as follows: qHTS assay to identify small molecule agonists of the estrogen receptor alpha (ER-alpha) signaling pathway in the presence of an antagonist (AID 1259383). Also: top concentration of the series differs between compounds; nearly all actives have a fitted effect of over 15% in size. The essentials: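 Using VM7Luc4E2 cells seeded 24hr before treatment, antagonist ICI-182,780 (10.0nM final) was added, followed by compounds at 15 concentrations. Plates incubated 22hr; ONE-Glo luminescence quantified reporter activity.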
Estrogen receptor (Homo sapiens), sequence (P03372 whole entry, looked up): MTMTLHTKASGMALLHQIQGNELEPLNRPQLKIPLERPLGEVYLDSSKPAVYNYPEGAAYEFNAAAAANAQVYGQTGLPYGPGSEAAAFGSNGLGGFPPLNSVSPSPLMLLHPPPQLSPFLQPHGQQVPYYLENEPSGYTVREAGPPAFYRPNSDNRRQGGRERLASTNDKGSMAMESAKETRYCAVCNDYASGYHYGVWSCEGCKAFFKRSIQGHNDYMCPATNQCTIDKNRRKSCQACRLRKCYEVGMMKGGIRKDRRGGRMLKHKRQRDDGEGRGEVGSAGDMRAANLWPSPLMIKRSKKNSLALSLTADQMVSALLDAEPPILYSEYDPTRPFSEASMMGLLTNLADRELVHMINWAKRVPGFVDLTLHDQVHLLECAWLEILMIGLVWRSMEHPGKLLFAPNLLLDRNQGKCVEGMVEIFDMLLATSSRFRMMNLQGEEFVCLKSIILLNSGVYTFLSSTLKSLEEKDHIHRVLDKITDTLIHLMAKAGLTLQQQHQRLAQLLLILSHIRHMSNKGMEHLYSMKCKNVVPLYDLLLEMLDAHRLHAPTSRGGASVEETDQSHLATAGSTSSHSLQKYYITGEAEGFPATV

Test [8] is described as follows: qHTS assay to identify small molecule agonists or antagonists of the thyroid stimulating hormone receptor (TSHR) signaling pathway - wild type cell line counter screen (AID 1259384). The method in brief:
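Wild-type HEK293 cells were plated 18 h at 37 C/5% CO2, pin-dosed with compound plus Ro20-1724 medium, held 30 min at room temperature, then given cAMP-d2 and anti-cAMP-cryptate; fluorescence was read after 1 h. Fifteen concentrations, triplicate.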

Test [9] has as its target Thyrotropin receptor (Homo sapiens) (UniProt P16473). Briefly: qHTS assay to identify small molecule antagonists of the thyroid stimulating hormone receptor (TSHR) signaling pathway (AID 1259385). Also: nearly all actives have a fitted effect of over 20% in size. Also: potency is read from the fitted curve at half-maximal effect. The method in brief: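 TSHR-HEK293 cells were plated and held 18 h at 37C/5% CO2, then given compound plus Ro20-1724 and stimulated with TSH at 1.5 ng/mL final. After 30 min at room temperature, cAMP was detected with cAMP-d2/anti-cAMP-cryptate (1 h) by fluorescence.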

Test [10] concerns the target Progesterone receptor (Homo sapiens) (UniProt P06401). Briefly: qHTS assay to identify small molecule antagonists of the progesterone receptor (PR) signaling pathway (AID 1346795; active = well fitted inhibition curve with a large enough effect in the signal ratio in the repeat runs, not every such curve was filed as active; the % refers to the signal ratio; also: potency is read from the fitted curve at half-maximal effect). The method in brief: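 Stimulus R5020 at 1 nM final; cells HEK293T PR-UAS-bla; medium with 2% charcoal-stripped FBS; compound exposure 16 hr at 37C, 5% CO2; detection by FRET beta-lactamase substrate, 2 hr, room temperature.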

The nature of test [11]: qHTS assay to identify small molecule antagonists of the progesterone receptor (PR) signaling pathway - cell viability counter screen (AID 1346798; active = well fitted curve in the direction sought with a large enough effect in the repeat runs; an effect the other way counts as inactive or inconclusive; also: nearly all actives have a fitted effect of over 50% in size; also: potency is read from the fitted curve at half-maximal effect). The essentials:
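In the same plates used for the beta-lactamase readout, cell viability of compound- and R5020-treated PR-UAS-bla HEK293T cells (16 hr, 37C) was assessed by CellTiter-Glo luminescence.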

A short description of test [12]: qHTS assay to identify small molecule agonists of the progesterone receptor (PR) signaling pathway - cell viability counter screen (AID 1346799). Also: nearly all actives have a fitted effect of over 45% in size. Also: potency is read from the fitted curve at half-maximal effect. The method in brief:
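Multiplexed viability read: CellTiter-Glo luminescence, 30 min RT, following LiveBLAzer FRET measurement on PR-UAS-bla HEK293T cells exposed to compounds 16 hr.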

Test [13] in a line: qHTS assay to identify small molecule antagonists of the TGF-beta/Smad signaling pathway - cell viability counter screen (AID 1346824; active = well fitted curve in the direction sought with a large enough effect in the repeat runs; an effect the other way counts as inactive or inconclusive; also: nearly all actives have a fitted effect of over 50% in size; also: potency is read from the fitted curve at half-maximal effect). The essentials:
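SBE-bla HEK 293T cells were plated overnight at 37 C, then given compounds in DMSO plus TGF-beta1 (added as 0.25 ng/mL solution) for 5 hr. After the bla read, CellTiter-Glo was added to the same wells and luminescence read after 30 min at room temperature.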

Test [14] is described as follows: qHTS assay to identify small molecule agonists of the TGF-beta/Smad signaling pathway - cell viability counter screen (AID 1346829; active = well fitted curve in the direction sought with a large enough effect in the repeat runs; an effect the other way counts as inactive or inconclusive; also: nearly all actives have a fitted effect of over 45% in size; also: potency is read from the fitted curve at half-maximal effect). The essentials:
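Here the cytotoxicity of library compounds is measured in SBE-bla HEK 293T cells treated for 5 hr, using CellTiter-Glo added to wells already read for the beta-lactamase reporter.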

Test [15] in a line: qHTS assay to identify small molecule agonists of the TGF-beta/Smad signaling pathway (AID 1346859; active = well fitted activation curve with a large enough effect in the signal ratio in the repeat runs, not every such curve was filed as active; the % refers to the signal ratio; also: series mostly up to about 77 µM). The method in brief:
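Screening used HEK 293T SBE-bla cells at 4,000/well. Test agents: 5 hr, 37 C. Detection: FRET substrate, 2 hr RT, then excitation 405 nm with emissions at 460 and 530 nm.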

Test [16] addresses Thyrotropin-releasing hormone receptor (Homo sapiens) (UniProt P34981). The test is described as follows: qHTS assay to identify small molecule antagonists of the thyrotropin-releasing hormone receptor (TRHR) signaling pathway (AID 1346877; active = well fitted inhibition curve with a large enough effect in the repeat runs, not every such curve was filed as active; also: potency is read from the fitted curve at half-maximal effect). The essentials:
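Screening used HEK293 cells engineered with TRHR, with a brief 5 min room-temperature compound exposure preceding addition of TRH to 1 nM. The read-out was kinetic calcium-dye fluorescence, concentration-response from 15 doses in triplicate.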

In test [17] the target is Estrogen receptor beta (Homo sapiens) (UniProt Q92731). Briefly: qHTS assay to identify small molecule agonists of the estrogen receptor beta (ER-beta) signaling pathway (AID 1259377; active = well fitted activation curve with a large enough effect in the signal ratio in the repeat runs, not every such curve was filed as active; the % refers to the signal ratio). The method in brief: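 Reporter cells (HEK293T, ER-beta-UAS-bla) receive compounds or DMSO after a 6 hr pre-incubation. They then incubate 16 hr at 37C/5% CO2, and fluorescence from LiveBLAzer B/G substrate is measured after 2 hours at room temperature.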
Estrogen receptor beta (Homo sapiens), sequence (Q92731 whole entry, looked up): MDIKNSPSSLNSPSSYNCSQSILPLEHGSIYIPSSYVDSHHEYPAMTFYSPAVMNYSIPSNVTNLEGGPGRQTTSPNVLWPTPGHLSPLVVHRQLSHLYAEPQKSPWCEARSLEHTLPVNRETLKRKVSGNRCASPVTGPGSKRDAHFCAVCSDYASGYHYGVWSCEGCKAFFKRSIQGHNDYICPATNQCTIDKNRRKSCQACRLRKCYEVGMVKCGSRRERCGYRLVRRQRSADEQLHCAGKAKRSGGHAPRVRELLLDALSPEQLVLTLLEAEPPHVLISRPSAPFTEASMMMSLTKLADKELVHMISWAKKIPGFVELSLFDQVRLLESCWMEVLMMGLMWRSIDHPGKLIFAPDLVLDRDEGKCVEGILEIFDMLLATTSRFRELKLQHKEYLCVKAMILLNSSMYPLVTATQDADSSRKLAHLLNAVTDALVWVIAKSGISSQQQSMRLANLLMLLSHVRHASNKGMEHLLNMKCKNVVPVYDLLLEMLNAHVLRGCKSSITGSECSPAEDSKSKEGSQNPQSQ

Test [18] can be described thus: qHTS assay to identify small molecule agonists of the estrogen receptor alpha (ER-alpha) signaling pathway in the presence of an antagonist - cell viability counter screen (AID 1259386; active = well fitted curve in the direction sought with a large enough effect in the repeat runs; an effect the other way counts as inactive or inconclusive;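 also: cells exposed to compounds for 22 h at 37 °C before the viability read; nearly all actives have a fitted effect of over 30% in size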; also: potency is read from the fitted curve at half-maximal effect). The method in brief: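 ICI-182,780 at 10.0nM final accompanies the compound titration (15 concentrations, 22hr, 37C) on VM7Luc4E2 cells. The CellTiter-Fluor fluorescence readout runs in the same wells as the luciferase assay.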

Test [19] addresses Progesterone receptor (Homo sapiens) (UniProt P06401). Briefly: qHTS assay to identify small molecule agonists of the progesterone receptor (PR) signaling pathway (AID 1346784). Also: nearly all actives have a fitted effect of over 30% in size. The essentials:
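Reporter assay, GripTite PR-UAS-bla HEK 293T cells: 16 hr exposure to DMSO-dissolved compounds at 37C, 5% CO2, in steroid-depleted (2% charcoal-stripped FBS) medium; beta-lactamase measured by FRET fluorescence.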

Test [20] has as its target Estrogen receptor beta (Homo sapiens) (UniProt Q92731). Briefly: qHTS assay to identify small molecule antagonists of the estrogen receptor beta (ER-beta) signaling pathway (AID 1259378; active = well fitted inhibition curve with a large enough effect in the signal ratio in the repeat runs, not every such curve was filed as active; the % refers to the signal ratio). The essentials: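 ER-beta-UAS-bla HEK293T (GripTite) cells in 2% charcoal-stripped FBS medium were preincubated 6 hr at 37C, dosed with compound, then stimulated with 1 nM E2 (final) for 16 hr; beta-lactamase reporter read by B/G FRET fluorescence after 2 hr substrate loading.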

Molecules are shown by their SMILES. Several values for one entry are separate records, joined by “and”; a condition that tells them apart may be missing. Identical values can stand only once. Inconclusive results are not listed. Some structures have more than one record in an assay (separate samples or runs), and their calls can disagree. Activity calls are given as the source filed them. Unless noted, calls follow the shape of the full dose curve.

Thyrotropin-releasing hormone receptor (Homo sapiens), sequence (P34981 whole entry, looked up): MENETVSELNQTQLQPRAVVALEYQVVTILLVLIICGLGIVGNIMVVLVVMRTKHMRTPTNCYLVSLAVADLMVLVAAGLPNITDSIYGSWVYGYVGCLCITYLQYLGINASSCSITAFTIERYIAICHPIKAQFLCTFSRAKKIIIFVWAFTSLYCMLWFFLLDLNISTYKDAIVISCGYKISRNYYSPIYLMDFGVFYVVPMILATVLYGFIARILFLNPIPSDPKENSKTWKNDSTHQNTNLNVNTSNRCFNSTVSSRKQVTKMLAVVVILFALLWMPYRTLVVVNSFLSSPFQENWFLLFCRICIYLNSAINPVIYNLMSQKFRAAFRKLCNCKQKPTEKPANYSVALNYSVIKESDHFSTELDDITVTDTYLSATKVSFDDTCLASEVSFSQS
Thyrotropin receptor (Homo sapiens), sequence (P16473 whole entry, looked up): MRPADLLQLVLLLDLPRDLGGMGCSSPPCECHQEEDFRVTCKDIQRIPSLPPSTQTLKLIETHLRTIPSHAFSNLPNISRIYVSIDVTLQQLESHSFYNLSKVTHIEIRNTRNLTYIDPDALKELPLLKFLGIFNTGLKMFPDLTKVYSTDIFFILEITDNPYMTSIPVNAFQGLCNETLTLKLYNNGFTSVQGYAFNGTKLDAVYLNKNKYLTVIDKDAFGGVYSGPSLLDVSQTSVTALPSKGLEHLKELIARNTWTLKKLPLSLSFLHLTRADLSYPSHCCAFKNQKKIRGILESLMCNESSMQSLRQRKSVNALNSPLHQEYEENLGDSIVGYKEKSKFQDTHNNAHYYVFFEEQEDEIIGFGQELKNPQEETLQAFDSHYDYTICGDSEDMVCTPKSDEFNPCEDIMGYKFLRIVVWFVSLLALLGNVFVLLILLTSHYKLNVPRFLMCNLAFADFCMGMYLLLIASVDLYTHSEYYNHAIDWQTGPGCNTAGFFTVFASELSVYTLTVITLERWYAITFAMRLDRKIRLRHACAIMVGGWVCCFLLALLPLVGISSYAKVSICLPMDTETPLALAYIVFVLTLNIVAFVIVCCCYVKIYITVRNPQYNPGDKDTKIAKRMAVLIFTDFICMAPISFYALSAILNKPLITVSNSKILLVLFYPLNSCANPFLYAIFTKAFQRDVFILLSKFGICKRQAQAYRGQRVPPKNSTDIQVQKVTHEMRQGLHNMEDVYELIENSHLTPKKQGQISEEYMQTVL
Progesterone receptor (Homo sapiens), sequence (P06401 whole entry, looked up): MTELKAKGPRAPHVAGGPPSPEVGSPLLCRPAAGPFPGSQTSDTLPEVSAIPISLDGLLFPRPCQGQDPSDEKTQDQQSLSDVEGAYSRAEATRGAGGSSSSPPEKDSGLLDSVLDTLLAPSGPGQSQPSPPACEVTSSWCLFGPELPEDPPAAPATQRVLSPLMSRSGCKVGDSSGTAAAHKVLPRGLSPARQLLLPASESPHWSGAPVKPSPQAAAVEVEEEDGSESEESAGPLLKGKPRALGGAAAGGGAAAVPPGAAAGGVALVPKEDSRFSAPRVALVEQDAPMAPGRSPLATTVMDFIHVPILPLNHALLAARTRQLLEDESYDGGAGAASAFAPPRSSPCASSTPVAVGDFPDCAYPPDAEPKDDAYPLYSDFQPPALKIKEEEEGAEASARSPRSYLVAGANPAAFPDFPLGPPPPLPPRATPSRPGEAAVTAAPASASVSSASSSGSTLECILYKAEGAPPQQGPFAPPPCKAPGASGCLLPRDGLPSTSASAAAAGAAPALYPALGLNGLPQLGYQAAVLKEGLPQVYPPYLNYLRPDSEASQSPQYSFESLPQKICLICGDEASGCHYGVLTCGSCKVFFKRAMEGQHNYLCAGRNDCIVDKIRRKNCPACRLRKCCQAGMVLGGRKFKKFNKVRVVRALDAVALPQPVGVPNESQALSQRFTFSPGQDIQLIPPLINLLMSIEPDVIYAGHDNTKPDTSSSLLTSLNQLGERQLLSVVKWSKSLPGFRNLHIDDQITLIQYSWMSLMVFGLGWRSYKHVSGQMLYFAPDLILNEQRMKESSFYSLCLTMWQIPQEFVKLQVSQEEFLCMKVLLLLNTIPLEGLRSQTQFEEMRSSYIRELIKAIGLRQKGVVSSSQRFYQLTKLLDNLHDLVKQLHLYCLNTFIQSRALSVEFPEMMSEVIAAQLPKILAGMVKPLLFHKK

With `IC(I)=C(I)I`, the Potency entry in test [1], in [5], in test [7] and in test [9] was “inactive” in each case. Further, the Potency in test [2] is 2.73 µM (active); in [3] it was 27.3 µM (active); in test [4], 21.7 µM (active); in [6], 21.7 µM (active); in [10], 17.2 µM (active); in [11], 27.3 µM (active). In addition, the Potency in [12] was 27.3 µM (active); in test [13], 43.6 µM (active); in test [14], 43.6 µM (active); in test [16] it was 1.2 µM (active). For the same molecule, the outcome in test [8] and in test [15] was inactive.
Consider `CCc1ccc(C(=O)NN(C(=O)c2cc(C)cc(C)c2)C(C)(C)C)cc1`, for which the Potency result in test [1], in test [2], in test [17], in test [3], in [4] and in test [6] was “inactive” in each case. Further, the Potency entry in test [7], in test [9], in test [19], in [11], in [13] and in test [14] was “inactive” each time. The Potency result in test [16] is “inactive”. The outcome in test [8] and in test [15] was inactive. In addition, the Potency in test [18] was 5.45 µM (active).
`COC1=CC(=O)O[C@@H](CCc2ccccc2)C1`: the Potency entry in [1], in [2], in test [20], in [3], in test [4] and in [5] was “inactive” each time. Further, the Potency entry in test [6], in [9], in test [18], in test [19], in test [11] and in test [12] was “inactive” throughout. The Potency result in [13], in test [14] and in test [16] was “inactive” each time. Also, the call in test [8] was inactive.
As for `CCCCCCCCCCOC(=O)c1ccccc1C(=O)OCCCCCCCCCC`, the Potency result in test [1], in test [2], in test [3], in test [4], in test [5] and in test [6] was “inactive” in each case. Besides, the Potency result in test [7], in test [9], in test [18], in [19], in test [10] and in [11] was “inactive” in each case. The Potency result in test [12], in [13], in [14] and in [16] was “inactive” each time. In addition, the outcome in test [8] and in test [15] was inactive.
Consider `COc1c(C(C)(C)C)cc([N+](=O)[O-])c(C)c1[N+](=O)[O-]`, for which the Potency result in [1], in test [2], in test [20], in test [3], in test [4] and in test [6] was “inactive” each time. The Potency result in [7], in test [18], in [19], in test [10], in [11] and in test [12] was “inactive” throughout. Also, the Potency result in [13] and in test [14] was “inactive” in each case. In addition, the call in test [15] was inactive.
`CCOP(=S)(OCC)Oc1nc(Cl)c(Cl)cc1Cl`: the Potency entry in [1], in [2], in [20], in [3], in test [5] and in test [6] was “inactive” throughout. Besides, the Potency entry in test [18], in [19], in test [13], in test [14] and in test [16] was “inactive” throughout. The Potency in test [4] is 38.6 µM (active); in test [9] it was 27.4 µM (active) and 54.5 µM (active); in test [12] it was 61.3 µM (active) and inactive. Besides, the call in test [8] and in test [15] was inactive.
For the molecule `O=C(NC(=O)c1c(F)cccc1F)Nc1cc(Cl)c(Oc2ncc(C(F)(F)F)cc2Cl)c(Cl)c1`, the Potency entry in test [1], in test [17], in test [5], in test [6], in [7] and in [9] was “inactive” throughout. The Potency entry in [18], in test [19], in test [11], in test [12], in [13] and in test [14] was “inactive” throughout. Besides, the Potency entry in test [16] was “inactive”. For the same molecule, in test [2], the Potency was 23.3 µM (active). The result in test [8] was inactive.
